Rows were chosen to be rich in hits. Some 7.9% of all compounds tested hit in one or more screens of this group.
HCMV inh: inhibitors of human cytomegalovirus. activity change, negative = inhibition, % at 57.5 µM. 4.5% of 410,000 active. HFF cells, HCMV-luciferase reporter, 72 h; active compounds read low. AID 1259415; in the data active means activity change below about -60%; inconclusive means no clear call, values can overlap the other calls; inactive means above about -39%
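Screen run at 2 compound doses on HFFs infected with reporter HCMV, MOI 1 PFU/cell. Luciferase activity from cell lysates at 72 h post infection gave inhibition relative to buffer-only and Salinomycin wells.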
LASV entry inh: blocks Lassa virus binding to or entry into cells; AID 540256; Potency, µM (titrated, usually from 37.9 µM), for inactives: top-dose activity change, negative = inhibition, hits mostly inhibitors; Lassa virus pseudotype entry inhibition, cell reporter; 1.2% of 300,000 active; calls by dose curve; tested in HEK293 cells; further: potency means the concentration at half of the fitted maximal effect; nearly all actives have a fitted effect of over 50% in size
Marburg entry inh: blocks Marburg virus binding to or entry into cells. Marburg virus pseudotyped entry inhibition, cell reporter. AID 540276. Potency, µM (top dose mostly 37.8 µM), for inactives: at the highest dose activity change, negative = inhibition, most hits filed as inhibitors. 1.8% of 300,000 active; calls by dose curve; tested in HEK293 cells; further: potency means the concentration at half of the fitted maximal effect
FMDV antiviral: foot and mouth disease virus antiviral activity. Potency, µM (highest dose often 57.9 µM), for inactives: at the top dose activity change, negative = inhibition, hits mostly inhibitors. 1.2% of 410,000 active. FMDV antiviral cell-based qHTS; calls by dose curve; tested in HEK293T cells; further: read-out not given here; potency means the concentration at half of the fitted maximal effect; nearly all actives have a fitted effect of over 45% in size
HCV inh: blocks hepatitis C virus. Huh7.5.1 HCVcc-Cre infection, luciferase reporter, 44 h. Potency, µM (doses to about 41.8 µM), inactives show at the highest dose activity change, negative = inhibition, hits mostly inhibitors. 3.4% of 340,000 active; active means well fitted inhibition curve with a large enough effect; inconclusive means small, poorly fitted or top-dose-only effect, or another doubt; inactive means no such curve, though single readings can be large or run the other way; further: potency means the concentration at half of the fitted maximal effect
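A cell-based infection assay in which seeded cells (1,000 per well) receive test compound after 4 h, are inoculated with HCVcc-Cre at approximately 0.5 moi, and are incubated 44 h before luminescence detection.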
* hit, by the source's call; ? = inconclusive; . = not tested or not shown; + = active, no number; ! = not active in a repeat; [ ] = dose if it differs, or a comment. On the % scale 0 is the no-effect control and ±100 the full control effect.

SMILES | HCMV inh | LASV entry inh | Marburg entry inh | FMDV antiviral | HCV inh
S=C(NCc1ccc(Cl)cc1Cl)NC1CCCCC1 | -78* | 8.9µM* | ? | -6% | ?
CC(C)[C@H](NC(=O)CCCn1nnc2ccccc2c1=O)C(=O)O | 15 | 23%[46.1 µM] | 7%[46.1 µM] | 0% | 1%
COc1ccccc1-c1ccnc(-n2ncc(C(=O)NCCc3cccnc3)c2C)n1 | . | . | . | 0% | .
COCCNC(=O)c1c(N)n(-c2ccccc2)c2nc3ccccc3nc12 | -21 | -6% | -30% | . | ?
Cc1ccc(Cl)cc1Nc1nc(-c2sc(NC(=O)C(C)(C)C)nc2C)cs1 | -73* | . | . | -22% | 2%
Cc1ccc2[nH]c3c(N4CCN(Cc5ccc6c(c5)OCO6)CC4)ncnc3c2c1 | ? | . | 1% | . | .
COc1ccc(-c2cc(C(F)(F)F)nc(S(=O)(=O)CCCC(=O)Nc3cc(C)on3)n2)cc1OC | 47 | ? | ? | 13µM* | ?
O=C(NCc1ccco1)c1cc([N+](=O)[O-])ccc1N1CCOCC1 | -26 | . | . | -7% | -1%
OCC1CCCN(C(=S)Nc2ccc(Nc3ccccc3)cc2)C1 (configuration not stated) | 11 | ? | ? | 21% | -24%
COC(=O)c1ccc(/C=C/c2c(-c3ccsc3)sc3ccccc23)cc1 | -4 | . | . | -16% | 10µM*
Cc1ccc(C(=O)COC(=O)c2cc(-c3ccccc3)nc3ccccc23)cc1C | 26 | 11%[46.1 µM] | . | 11% | .
COc1ccc(-c2[nH]ncc2CN2CCC(C(=O)N3CCOCC3)CC2)c(F)c1 | -63* | 1% | 8% | -5% | 10%
Cc1ccn2c(=O)cc(COc3ccc(NC(=O)COc4ccccc4)cc3)nc2c1 | -3 | -17%[46.1 µM] | . | -10% | .
CN(C)CC/C=C1\c2ccccc2Sc2cc(F)c(Cl)cc21 | -65* | ? | 14µM* | ? | ?
CCOC(=O)C1CCN(Cc2ccc(OC)cc2OC)CC1 | 43 | -12% | -3% | ? | -4%
COc1ccc([C@H]2/C(=C(\O)c3cnn(-c4ccccc4)c3C)C(=O)C(=O)N2CCN(C)C)cc1OC | . | . | 3%[46.1 µM] | . | .
Cc1cc(C(=O)Nc2cccc(C(=O)O)c2)oc1C | 34 | 3.5µM* | ? | ? | 7%
N#CC1=C(N)OC2=C(CN(Cc3ccccc3)C/C2=C\c2cccnc2)C1c1cccnc1 (configuration not stated) | -32 | -1% | -17% | ? | 3%
CCOC(=O)[C@]12Cc3cc(OC)ccc3[C@H]1N(C)C(=O)c1cc(OC)ccc12 | -106* | . | . | 11µM* | .
CCn1c(SCc2ccccc2C)nc(=O)c2c(C(=O)OC)cc(C3CC3)nc21 | -6 | ? | . | ? | .
CC(C)=CCN1C(=O)[C@@]2(CC(C)=C[C@@H](COCc3ccccc3)O2)c2ccccc21 | . | ? | 3%[14.2 µM] | . | .
CCOCCCNC(=O)C1CCN(c2cc(C)nc3c(-c4ccc(Cl)cc4)c(C)nn23)CC1 | -5 | 5%[46.1 µM] | 2%[46.1 µM] | -24% | .
COc1ccc(C(=O)NC(=S)NNC(=O)COc2ccccc2)cc1 | -22 | 18% | ? | 28µM* | -26%
COc1ccc([C@H]2CC(=O)C=C(c3cccc(Br)c3)C2)cc1OC | 19 | . | . | ? | ?
Cc1onc(-c2ccccc2)c1C(=O)N/N=C/c1cc(Br)c(Br)o1 | -28 | ? | ? | 25µM* | -16%
SMILES | HCMV inh | LASV entry inh | Marburg entry inh | FMDV antiviral | HCV inh
COc1ccc(OC)c(NC(=O)c2nnn(CC(=O)Nc3ccc(C(C)C)cc3)c2N)c1 | -63* | ? | . | -13% | .
CCOC1=C2[C@H](c3ccccc3Cl)N(S(=O)(=O)c3ccc(C)cc3)C[C@H]2C(C#N)(C#N)C(C#N)(C#N)C1 | 7 | . | . | ? | .
O=C(Nc1ccccc1C(=O)NCc1ccco1)Nc1cccc2ccccc12 | ? | . | . | -12% | 11µM*
CCn1c(SCc2cc(=O)[nH]c3ccccc23)nnc1C1CC1 | -28 | 18% | 25% | -1% | 7%
NC(=O)CSc1ncc(-c2ccc([N+](=O)[O-])cc2)[nH]1 | -34 | ? | 7% | 19% | -7%
O=c1c(S(=O)(=O)c2cccc(Cl)c2)cn(Cc2ccccc2)c2cc(N3CCCCC3)c(F)cc12 | -65* | ? | . | 10% | .
Cc1cccc(CNC(=O)CSCc2cnn(-c3ccccc3)c2-n2cccc2)c1 | -36 | -27%[46.1 µM] | -16%[46.1 µM] | -20% | .
CCOC(=O)c1sc(NC(=O)CSc2n[nH]c(C)n2)nc1C | ? | ? | ? | 2% | -10%
Fc1ccc(-c2nc(-c3cccs3)c(-c3cccs3)[nH]2)cc1 | -25 | -16%[46.1 µM] | 3%[46.1 µM] | 0% | .
OCCN1CCN(CC(O)COC(c2ccc(F)cc2)c2ccc(F)cc2)CC1 (configuration not stated) | -16 | ? | 2µM* | -2% | ?
Nc1nonc1-n1nnc(C(=O)N/N=C/c2cccc(Cl)c2)c1-c1cccs1 | + | -3%[46.1 µM] | 22%[46.1 µM] | -6% | -5%
CCN1C(=O)[C@H]2[C@@H](c3ccc(C)cc3)N[C@]3(CCCN(Cc4ccco4)C3=O)[C@H]2C1=O | -12 | . | . | -14% | .
Cc1ccc(C(C(=O)NC(C)(C)C)N(Cc2cccs2)C(=O)c2ccc3c(c2)OCCO3)cc1 (configuration not stated) | ? | ? | ? | 0% | -42%
COc1ccc(NC(=O)Cc2ccc(Cl)c(Cl)c2)cn1 | 1 | . | . | 3% | -10%
CCC(=O)Nc1cccc(C(=O)/C=C/c2cccs2)c1 | -62* | . | . | 11% | ?
O=C(Nc1cccnc1)c1ccc([N+](=O)[O-])s1 | -84* | . | . | -12% | ?
Cc1nn(-c2ccccc2)c(Cl)c1CN(C(=O)CCl)c1ccc(Cl)cc1 | -99* | ? | ? | -4% | 10µM*
COc1cc(OC)c(-c2nc3ccccc3s2)cc1OC | 88 | . | . | -18% | 11µM*
CC(C)c1ccc(/C=C/C(=O)Nc2nncs2)cc1 | ? | 8.9µM* | ? | -50% | ?
Cn1nc(-c2ccc(OCC(=O)Nc3cccc(C(F)(F)F)c3)cc2)c2ccccc2c1=O | -22 | 2%[46.1 µM] | 4%[46.1 µM] | ? | .
COc1ccc(/C=N/NC(=O)c2ccncc2)cc1CN1CCOCC1 | -4 | -22% | -22%[14.2 µM] | -13% | -2%
Cc1ccc(NC(=O)c2cc(S(=O)(=O)N3CCc4ccccc43)cn2C)c(Cl)c1 | -61* | 10%[46.1 µM] | . | -10% | .
COc1cc(/C=C2/SC(=Nc3ccc(O)cc3)NC2=O)ccc1O | -77* | . | . | -4% | ?
CCOc1cc(N)c(Cl)cc1C(=O)NCC1CN(Cc2ccc(F)cc2)CCO1 (configuration not stated) | -66*! | . | . | -14% | ?
CC(=O)c1c(C)[nH]c(C(=O)OCC(=O)Nc2ccc3[nH]c(=O)[nH]c3c2)c1C | 64 | 17% | 2%[46.1 µM] | 15% | 11%

Compound activity: PubChem, National Center for Advancing Translational Sciences (NCATS)
